This note sets out measurements from PubChem BioAssay (NCATS).

The target in assay [1] is Cytochrome P450 1A2 (Homo sapiens) (UniProt P05177). Nature of the assay: p450-cyp1a2 (AID 410; calls by dose curve; note: potency is the fitted concentration of half-maximal effect). Put shortly:
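Read-out is luminescence from luciferin produced by CYP1A2 demethylation of Luciferin-ME (100uM, at Km). Detection reagent stopped the 60 min NADPH-dependent reaction; signals were normalized to 57 uM furafylline.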

Assay [2] concerns the target Glucocorticoid receptor (Homo sapiens) (UniProt P04150). The experiment in a line: GR-GFP Redistribution (AID 450;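 active = compounds whose dose series gives a full or clear partial fitted curve of increased nuclear translocation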; note: potency is the fitted concentration of half-maximal effect). To be noted: U2OS GR-GFP nuclear translocation, laser cytometry, 2 h.
Assay [3] shares this target. The experiment in a line: GR-EFC Redistribution (AID 451; calls by dose curve; note: potency is the fitted concentration of half-maximal effect). As to conditions: CHO-K1 GR-EFC translocation, beta-gal luminescence, 2 h. Summed up: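 Translocation of GR-ED fusion to nuclear EA restores b-gal, read by luminescence after 1 h room-temperature detection. Engineered CHO-K1 biosensor cells, 1,000/well, exposed 2 h at 37 C to titrations up to 46 uM final.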
For assay [4], the target named is Mitogen-activated protein kinase 10 (Mus musculus) (UniProt Q61831). Nature of the assay: JNK3 AlphaScreen Assay (AID 530; active = well fitted curve in either direction with a large enough effect, not every such curve was filed as active;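 note: kinase came from lysate of stimulated human HepG2 cells; signal reports phosphorylation of biotinylated GST-cJun 1-79 at Ser73 with 10 µM ATP; series mostly up to about 57 µM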). Summed up: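 Kinase buffer: 20 mM Tris-HCl pH 7.6, 10 mM MgCl2, 1 mM DTT, 0.1 mM Na3VO4, 0.01% Tween-20; ATP 10 uM. Substrate biotin-GST-cJun(1-79), enzyme from activated HepG2 lysates. Detection by Ser73 phospho-antibody AlphaScreen.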
The target in assay [5] is 3',5'-cyclic-AMP phosphodiesterase 4B (Homo sapiens) (UniProt Q07343). Nature of the assay: qHTS Assay for Inhibitors of PDE-IV (AID 607; active = well fitted activation curve with a large enough effect in the main read-out, with a control signal flat, not every such curve was filed as active). Summed up:
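ACTOne HEK293 cells carry a modified cAMP-gated CNG channel and express endogenous PDE4; plated 1000 cells/well, compounds up to 22.9 uM final. Membrane-potential dye fluorescence (ex 535/em 590) was read; parental cells received 10 uM forskolin + 100 uM RO 20-1724.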
A general note: Quantitative high-throughput screening tests each substance at several concentrations.

Assay [6] has as its target Cytochrome P450 2C9 (Homo sapiens) (UniProt P11712). Nature of the assay: qHTS Assay for Inhibitors and Substrates of Cytochrome P450 2C9 (AID 883). Note: potency is the fitted concentration of half-maximal effect; nearly all actives have a fitted effect of over 60% in size. Summed up:
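Inhibition of CYP2C9 is scored as loss of luminescence, with 57uM sulphaphenazole defining 100% inhibition. Substrate Luciferin-H is used at 100uM, equal to its KM; enzyme at 10nM in 25mM KPO4, 60 min at 37C with NADPH regeneration.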

The target of assay [7] is Cytochrome P450 3A4 (Homo sapiens) (UniProt P08684). Nature of the assay: qHTS Assay for Activators of Cytochrome P450 3A4 (AID 885). Note: nearly all actives have a fitted effect of over 65% in size. Summed up: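 CYP3A4 activity: Luciferin-PPXE O-dealkylation, 25uM substrate, 200mM KPO4, RT throughout. Read-out is luciferase luminescence; higher values reflect activation.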
Chain of Cytochrome P450 3A4 (Homo sapiens) (P08684 whole entry, looked up): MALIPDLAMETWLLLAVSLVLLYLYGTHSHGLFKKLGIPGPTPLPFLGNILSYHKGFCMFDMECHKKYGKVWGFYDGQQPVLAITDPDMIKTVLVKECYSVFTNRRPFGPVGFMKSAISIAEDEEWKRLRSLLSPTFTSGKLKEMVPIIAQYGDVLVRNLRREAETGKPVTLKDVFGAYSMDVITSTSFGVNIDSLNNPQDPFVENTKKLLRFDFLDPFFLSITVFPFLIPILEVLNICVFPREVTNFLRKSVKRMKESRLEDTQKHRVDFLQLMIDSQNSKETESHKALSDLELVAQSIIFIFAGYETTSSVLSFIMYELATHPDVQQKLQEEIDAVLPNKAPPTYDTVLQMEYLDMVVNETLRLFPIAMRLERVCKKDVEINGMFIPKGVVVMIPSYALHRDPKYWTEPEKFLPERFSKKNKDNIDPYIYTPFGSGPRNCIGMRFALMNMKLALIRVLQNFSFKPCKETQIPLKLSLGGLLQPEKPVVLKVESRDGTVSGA
The target of assay [8] is Ubiquitin carboxyl-terminal hydrolase 1 (Homo sapiens) (UniProt O94782). Nature of the assay: Inhibitors of USP1/UAF1: Pilot qHTS (AID 504865).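 Note: rhodamine fluorescence freed from ubiquitin-rhodamine substrate followed over time; top concentration of the series differs between compounds; nearly all actives have a fitted effect of over 35% in size.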 Summed up: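 USP1/UAF1 complex at 1 nM preincubated 15 min at room temperature with compound, then Ub-Rho substrate added at 150 nM final. Fluorescence (480/540 nm) read kinetically in 50 mM HEPES pH 7.8, 0.5 mM EDTA, 1 mM TCEP, 0.1 mg/ml BSA, 0.01% Tween-20.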
Chain of Ubiquitin carboxyl-terminal hydrolase 1 (Homo sapiens) (O94782 whole entry, looked up): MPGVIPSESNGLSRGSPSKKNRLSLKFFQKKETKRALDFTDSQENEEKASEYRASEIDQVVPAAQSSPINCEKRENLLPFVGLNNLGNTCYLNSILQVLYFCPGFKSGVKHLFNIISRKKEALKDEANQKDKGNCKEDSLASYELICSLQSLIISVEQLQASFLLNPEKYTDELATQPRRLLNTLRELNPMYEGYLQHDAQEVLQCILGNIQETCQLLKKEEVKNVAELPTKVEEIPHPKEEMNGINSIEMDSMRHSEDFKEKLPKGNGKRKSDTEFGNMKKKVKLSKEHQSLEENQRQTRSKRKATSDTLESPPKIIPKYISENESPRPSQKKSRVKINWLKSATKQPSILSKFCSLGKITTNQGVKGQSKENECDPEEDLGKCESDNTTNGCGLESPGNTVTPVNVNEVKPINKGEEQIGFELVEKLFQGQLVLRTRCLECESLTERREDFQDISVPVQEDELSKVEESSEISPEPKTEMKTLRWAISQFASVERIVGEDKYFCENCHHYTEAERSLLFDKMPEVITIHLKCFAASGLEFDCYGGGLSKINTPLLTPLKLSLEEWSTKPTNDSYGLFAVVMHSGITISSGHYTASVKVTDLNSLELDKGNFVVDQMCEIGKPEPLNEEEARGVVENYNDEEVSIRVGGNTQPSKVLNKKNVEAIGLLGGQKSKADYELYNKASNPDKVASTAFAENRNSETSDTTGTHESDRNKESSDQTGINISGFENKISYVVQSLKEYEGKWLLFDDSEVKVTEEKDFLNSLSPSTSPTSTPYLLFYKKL

Assay [9] has as its target DNA dC->dU-editing enzyme APOBEC-3G (Homo sapiens) (UniProt Q9HC16). Nature of the assay: qHTS for inhibitors of Vif-A3G interactions: Validation (AID 588379). Put shortly:
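Yellow fluorescence (Ex 488, Em 500-530) of Vif-coexpressing HeLa A3G-eYFP cells, scanned by Acumen cytometer, reports blocked A3G degradation. Cells plated at 700/well overnight at 37 deg C before compound addition, then a further overnight compound incubation at 37 deg C.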

Assay [10] deals with Furin (Homo sapiens) (UniProt P09958). Nature of the assay: Furin counterscreen qHTS for Zika virus inhibitors (AID 1347149). Note: potency is the fitted concentration of half-maximal effect; nearly all actives have a fitted effect of over 70% in size. Summed up: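 Counterscreen measures cleavage of 2 microM BOC-RVRR-AMC, below its ~15 microM Km, by 5 nM full-length human furin at pH 7.0 after a 15-min compound preincubation. Inhibition derives from the 15-min fluorescence increase at 37C.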
Chain of Furin (Homo sapiens) (P09958 whole entry, looked up): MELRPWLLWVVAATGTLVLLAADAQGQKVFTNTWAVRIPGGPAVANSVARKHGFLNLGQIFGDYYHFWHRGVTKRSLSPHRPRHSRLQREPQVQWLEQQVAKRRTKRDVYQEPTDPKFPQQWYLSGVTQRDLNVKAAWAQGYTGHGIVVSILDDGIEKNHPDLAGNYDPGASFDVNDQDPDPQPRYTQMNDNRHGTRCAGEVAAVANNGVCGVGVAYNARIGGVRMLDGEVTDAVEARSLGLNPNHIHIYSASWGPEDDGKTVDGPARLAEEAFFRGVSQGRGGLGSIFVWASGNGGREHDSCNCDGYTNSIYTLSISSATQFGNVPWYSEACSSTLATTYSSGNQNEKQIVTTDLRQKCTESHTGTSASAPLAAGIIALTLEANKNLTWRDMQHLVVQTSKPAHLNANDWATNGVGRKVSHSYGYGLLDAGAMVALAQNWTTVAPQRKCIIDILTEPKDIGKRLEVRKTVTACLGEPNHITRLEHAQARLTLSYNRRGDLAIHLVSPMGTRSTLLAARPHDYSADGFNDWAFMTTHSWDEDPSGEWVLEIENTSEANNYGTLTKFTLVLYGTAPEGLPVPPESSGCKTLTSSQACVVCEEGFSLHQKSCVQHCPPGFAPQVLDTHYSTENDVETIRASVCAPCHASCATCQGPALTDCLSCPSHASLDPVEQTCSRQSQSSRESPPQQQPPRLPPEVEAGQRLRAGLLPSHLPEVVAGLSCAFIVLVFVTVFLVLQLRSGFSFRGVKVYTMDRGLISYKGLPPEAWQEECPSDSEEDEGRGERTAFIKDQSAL
(Counterscreens check selectivity or assay interference.)

Assay [11] concerns Zika virus NS2B-NS3 protease (linked construct). Nature of the assay: Confirmatory screen NINDS AMC qHTS for Zika virus inhibitors (AID 1347152). Note: potency is the fitted concentration of half-maximal effect; nearly all actives have a fitted effect of over 70% in size. Summed up:
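Linked NS2B-NS3 protease, 1 nM, in 10 mM Tris-HCl pH 8.0, 0.01% Tween 20; compounds preincubated 15 min at room temperature. Nle-KRR-AMC 10 microM (Km 18.3 µM); 15-min fluorescence change (340/450 nm) fitted to 4-parameter Hill.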

The test system of assay [12] is Zika virus NS2B-NS3 protease (unlinked complex). Nature of the assay: Confirmatory screen GU AMC qHTS for Zika virus inhibitors (AID 1347153). Note: nearly all actives have a fitted effect of over 70% in size. Summed up: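 Noncovalent NS2B hydrophilic domain/NS3 protease complex (25 nM) in 10 mM Tris-HCl pH 8.0, 0.01% Tween 20 was preincubated 15 min at room temperature with compounds. Then 10 µM AMC substrate (Km 18.3 µM) was added; fluorescence was read over 15 min and fitted to a 4-parameter Hill equation.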

Assay [13] has as its system Zika virus NS2B-NS3 protease. Nature of the assay: Primary screen GU AMC qHTS for Zika virus inhibitors (AID 1347154). Note: potency is the fitted concentration of half-maximal effect; nearly all actives have a fitted effect of over 70% in size. Put shortly:
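Fluorogenic AMC-substrate cleavage by noncovalent NS2B-NS3 protease complex (25 nM, pH 8.0 Tris buffer with Tween 20) followed for 15 minutes at room temperature (~20% conversion). Percent inhibition from ex340/em450 signal change, fitted by 4-parameter Hill equation.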

The nature of assay [14]: Confirmatory screen NINDS Rhodamine qHTS for Zika virus inhibitors (AID 1347161).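 Note: purified Zika NS2B-NS3 protease with linked NS2B cofactor domain and Rhodamine110 peptide substrate; series mostly up to about 110 µM; nearly all actives have a fitted effect of over 60% in size.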 Put shortly:
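Kinetic fluorescence (Ex 480 nm, Em 540 nm) over 15 min with 1.5 microM Rhodamine110 peptide and 25 nM linked protease.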

Assay [15] in a line: Vero cells viability qHTS for Zika virus inhibitors (AID 1347167). Summed up: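 Luminescent ATP readout (CellTiter Glo) after 30 min at 37 degrees C gives viability; cells in DMEM + 4% FBS were treated 24 to 48 hours with compound, following overnight attachment.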
The nature of assay [16]: Tertiary RLuc qRT-PCR qHTS assay for Zika virus inhibitors (AID 1347169). Note: top concentration of the series differs between compounds; nearly all actives have a fitted effect of over 55% in size. Put shortly:
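Vero cells (1,000/well) infected with recombinant ZIKV-RLuc (Cambodian) at MOI 1-2 after compound addition, 48-72 hrs at 37 degrees C. Live-cell Renilla luciferase substrate added; luminescence read after 1-1.5 hrs.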
On the technique in general: Quantitative PCR measures a nucleic acid by following its amplification.

Molecules are shown by their SMILES. Values joined by “and” are separate entries in the source; they are usually repeats but may differ in a detail not shown here. Identical values can stand only once. Values without a mark were called inactive. Inconclusive results are not listed. Active and inactive are the calls of the source. Unless noted, calls come from the whole dose curve; as a rule, active = well fitted curve in the direction sought with a large enough effect; inconclusive = small, poorly fitted or top-dose-only effect, or another doubt; inactive = no such curve, though single readings can be large; an effect the other way counts as inactive or inconclusive.

Chain of Glucocorticoid receptor (Homo sapiens) (P04150 whole entry, looked up, the tested form may be a part): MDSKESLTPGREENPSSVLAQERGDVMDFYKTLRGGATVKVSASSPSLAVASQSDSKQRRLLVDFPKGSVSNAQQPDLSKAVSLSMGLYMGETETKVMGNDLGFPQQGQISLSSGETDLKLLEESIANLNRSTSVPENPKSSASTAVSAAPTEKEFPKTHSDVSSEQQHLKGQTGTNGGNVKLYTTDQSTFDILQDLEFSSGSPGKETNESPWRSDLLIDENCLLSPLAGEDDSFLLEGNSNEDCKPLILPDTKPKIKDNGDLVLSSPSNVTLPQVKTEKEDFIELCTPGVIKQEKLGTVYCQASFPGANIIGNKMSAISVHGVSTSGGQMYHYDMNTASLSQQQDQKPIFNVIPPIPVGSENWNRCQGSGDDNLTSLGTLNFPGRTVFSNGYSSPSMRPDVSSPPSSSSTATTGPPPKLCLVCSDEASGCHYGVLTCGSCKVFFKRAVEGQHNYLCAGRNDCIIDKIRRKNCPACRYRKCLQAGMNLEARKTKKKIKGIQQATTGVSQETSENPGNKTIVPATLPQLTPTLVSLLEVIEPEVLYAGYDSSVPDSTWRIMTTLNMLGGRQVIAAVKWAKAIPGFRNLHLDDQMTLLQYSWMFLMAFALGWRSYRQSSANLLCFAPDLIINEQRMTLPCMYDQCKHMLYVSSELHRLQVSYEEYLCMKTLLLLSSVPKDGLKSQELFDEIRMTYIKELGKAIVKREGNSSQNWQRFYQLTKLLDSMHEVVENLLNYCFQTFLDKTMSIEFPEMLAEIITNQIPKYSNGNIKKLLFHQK
Chain of Cytochrome P450 1A2 (Homo sapiens) (P05177 whole entry, looked up): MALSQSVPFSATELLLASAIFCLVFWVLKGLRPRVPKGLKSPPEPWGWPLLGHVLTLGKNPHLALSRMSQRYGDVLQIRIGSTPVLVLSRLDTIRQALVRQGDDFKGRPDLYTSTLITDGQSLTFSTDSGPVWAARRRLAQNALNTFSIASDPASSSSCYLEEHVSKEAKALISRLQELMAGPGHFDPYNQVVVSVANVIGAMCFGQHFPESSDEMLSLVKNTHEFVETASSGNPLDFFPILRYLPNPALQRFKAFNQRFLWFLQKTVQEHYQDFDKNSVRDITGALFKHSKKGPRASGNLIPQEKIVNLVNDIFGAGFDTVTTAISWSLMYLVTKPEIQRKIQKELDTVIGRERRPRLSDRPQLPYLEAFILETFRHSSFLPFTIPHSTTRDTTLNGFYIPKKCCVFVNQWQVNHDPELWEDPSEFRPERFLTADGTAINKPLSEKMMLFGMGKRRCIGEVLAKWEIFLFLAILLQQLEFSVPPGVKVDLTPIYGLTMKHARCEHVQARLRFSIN
Chain of DNA dC->dU-editing enzyme APOBEC-3G (Homo sapiens) (Q9HC16 whole entry, looked up): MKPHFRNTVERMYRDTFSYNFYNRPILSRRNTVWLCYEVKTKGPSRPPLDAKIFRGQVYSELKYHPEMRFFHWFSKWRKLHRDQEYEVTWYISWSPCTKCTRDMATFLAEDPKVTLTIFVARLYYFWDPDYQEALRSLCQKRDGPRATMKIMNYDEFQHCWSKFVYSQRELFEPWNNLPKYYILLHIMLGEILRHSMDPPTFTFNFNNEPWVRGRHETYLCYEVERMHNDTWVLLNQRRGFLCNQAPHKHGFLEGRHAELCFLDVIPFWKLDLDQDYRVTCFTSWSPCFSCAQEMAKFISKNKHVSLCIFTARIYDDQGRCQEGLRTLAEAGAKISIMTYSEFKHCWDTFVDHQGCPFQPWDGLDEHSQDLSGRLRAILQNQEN
Chain of Cytochrome P450 2C9 (Homo sapiens) (P11712 whole entry, looked up): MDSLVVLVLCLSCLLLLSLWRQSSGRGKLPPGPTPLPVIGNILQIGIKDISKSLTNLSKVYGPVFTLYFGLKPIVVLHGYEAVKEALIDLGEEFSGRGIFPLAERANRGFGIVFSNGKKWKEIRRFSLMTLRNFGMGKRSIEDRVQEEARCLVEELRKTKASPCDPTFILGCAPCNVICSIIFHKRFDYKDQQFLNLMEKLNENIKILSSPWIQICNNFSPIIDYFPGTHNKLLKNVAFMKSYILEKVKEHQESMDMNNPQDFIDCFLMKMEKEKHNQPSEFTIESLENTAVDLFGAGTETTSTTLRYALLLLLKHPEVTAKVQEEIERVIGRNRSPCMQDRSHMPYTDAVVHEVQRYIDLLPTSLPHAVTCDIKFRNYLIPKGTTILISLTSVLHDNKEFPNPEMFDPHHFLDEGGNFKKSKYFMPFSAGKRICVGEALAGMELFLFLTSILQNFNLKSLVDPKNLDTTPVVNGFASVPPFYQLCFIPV
Chain of 3',5'-cyclic-AMP phosphodiesterase 4B (Homo sapiens) (Q07343 whole entry, looked up): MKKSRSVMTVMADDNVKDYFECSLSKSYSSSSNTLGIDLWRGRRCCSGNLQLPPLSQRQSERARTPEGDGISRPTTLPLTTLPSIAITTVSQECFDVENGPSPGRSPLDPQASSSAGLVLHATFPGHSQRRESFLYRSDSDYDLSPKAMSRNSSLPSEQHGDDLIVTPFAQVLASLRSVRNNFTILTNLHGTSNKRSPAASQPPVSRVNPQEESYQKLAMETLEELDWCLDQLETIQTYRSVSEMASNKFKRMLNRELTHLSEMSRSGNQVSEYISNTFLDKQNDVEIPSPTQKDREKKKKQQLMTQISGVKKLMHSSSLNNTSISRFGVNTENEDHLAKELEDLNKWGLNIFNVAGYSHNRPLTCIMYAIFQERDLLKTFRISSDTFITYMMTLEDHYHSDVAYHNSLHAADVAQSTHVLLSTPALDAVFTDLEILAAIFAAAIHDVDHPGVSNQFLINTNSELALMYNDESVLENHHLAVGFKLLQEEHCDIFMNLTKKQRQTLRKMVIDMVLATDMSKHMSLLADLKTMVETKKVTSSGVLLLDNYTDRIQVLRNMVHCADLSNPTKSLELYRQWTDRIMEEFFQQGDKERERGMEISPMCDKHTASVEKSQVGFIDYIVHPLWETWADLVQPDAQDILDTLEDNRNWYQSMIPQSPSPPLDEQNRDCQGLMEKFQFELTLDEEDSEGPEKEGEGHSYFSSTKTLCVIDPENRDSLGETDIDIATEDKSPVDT

Turning to `Clc1cncc(N2CCNCC2)n1`, the Potency in assay [1] was 2 µM (active); in [2], > 46 µM; in assay [3] it was > 46 µM; in assay [6], 2 µM (active); in assay [10] it was 24.1 µM (active) and 10.8 µM (active); in assay [11] it was 24.1 µM (active) and 8.57 µM (active). The Potency in [13] is 15 µM (active). For the same compound, the outcome in [4] was inactive. For the same compound, the Potency entry in assay [5], in assay [7], in assay [8], in assay [9], in assay [12] and in assay [14] was “inactive” in each case. Further, the Potency entry in assay [15] and in assay [16] was “inactive” each time.
